Measurements: PubChem BioAssay (NCATS)
Results filed as inconclusive are left out. Active and inactive are the calls of the source. The call rests on the fitted dose curve; in most records, active means well fitted curve in the direction sought with a large enough effect; inconclusive means small, poorly fitted or top-dose-only effect, or another doubt; inactive means no such curve, though single readings can be large; an effect the other way counts as inactive or inconclusive.

Columns and labels:
[1] = qHTS of pediatric cancer cell lines to identify multiple opportunities for drug repurposing: Primary screen for SK-N-MC cells (AID 1347093); further: potency means the concentration at half of the fitted maximal effect
Summary of the method: (§1)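 Metabolically active cells were quantified by ATP-dependent luminescence (CellTiter-Glo, 15 min at room temperature) following 48 h treatment. Cells had been plated at 500-1,000 per well and settled for 5 h beforehand.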

[2] = qHTS of pediatric cancer cell lines to identify multiple opportunities for drug repurposing: Primary screen for BT-37 cells (AID 1347094); further: potency means the concentration at half of the fitted maximal effect
Summary of the method: (§2)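 500-1,000 cells/well; 5 h pre-incubation 37 °C/5% CO2; compound pinned; 48 h; CellTiter-Glo, 15 min RT; luminescence. MIPE 11-pt from 0.78 nM, NPC 8-pt from 0.59 nM final. Bortezomib 2.3 µM final as positive control.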

[3] = qHTS of pediatric cancer cell lines to identify multiple opportunities for drug repurposing: Primary screen for U-2 OS cells (AID 1347096); further: nearly all actives have a fitted effect of over 50% in size; further: potency means the concentration at half of the fitted maximal effect
Summary of the method: (§3)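 Cells (500-1,000/well) in growth media were settled 5 h at 37 degrees C, then given compounds for 48 h. Viability was read as CellTiter-Glo luminescence. Primary runs used MIPE at 11 points (0.78 nM-46 µM) and NPC at 8 points (0.59 nM-46 µM); follow-ups used 11 points.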

[4] = qHTS of pediatric cancer cell lines to identify multiple opportunities for drug repurposing: Primary screen for Saos-2 cells (AID 1347097); settings: Saos-2 viability, CellTiter-Glo ATP luminescence, 48 h; further: potency means the concentration at half of the fitted maximal effect; nearly all actives have a fitted effect of over 40% in size
Summary of the method: as §2

[5] = qHTS of pediatric cancer cell lines to identify multiple opportunities for drug repurposing: Primary screen for SK-N-SH cells (AID 1347098); further: nearly all actives have a fitted effect of over 65% in size; further: potency means the concentration at half of the fitted maximal effect
Summary of the method: (§4)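 Cells (500-1,000/well) rested 5 h, then received compounds for 48 h; metabolically active cells were measured by CellTiter-Glo luminescence. Final concentrations spanned up to 46 µM (MIPE, 11-point) or 0.59 nM-46 µM (NPC, 8-point) in primary screens, 11-point in follow-ups.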

[6] = qHTS of pediatric cancer cell lines to identify multiple opportunities for drug repurposing: Primary screen for NB1643 cells (AID 1347099); further: nearly all actives have a fitted effect of over 50% in size; further: potency means the concentration at half of the fitted maximal effect
Summary of the method: as §2

[7] = qHTS of pediatric cancer cell lines to identify multiple opportunities for drug repurposing: Primary screen for BT-12 cells (AID 1347101); further: nearly all actives have a fitted effect of over 25% in size; further: potency means the concentration at half of the fitted maximal effect
Summary of the method: as §4

[8] = qHTS of pediatric cancer cell lines to identify multiple opportunities for drug repurposing: Primary screen for Rh18 cells (AID 1347102); further: nearly all actives have a fitted effect of over 65% in size; further: potency means the concentration at half of the fitted maximal effect
Summary of the method: as §3

[9] = qHTS of pediatric cancer cell lines to identify multiple opportunities for drug repurposing: Primary screen for OHS-50 cells (AID 1347103); further: nearly all actives have a fitted effect of over 40% in size; further: potency means the concentration at half of the fitted maximal effect
Summary of the method: as §4

[10] = qHTS of pediatric cancer cell lines to identify multiple opportunities for drug repurposing: Primary screen for RD cells (AID 1347104); further: nearly all actives have a fitted effect of over 55% in size; further: potency means the concentration at half of the fitted maximal effect
Summary of the method: as §2

[11] = qHTS of pediatric cancer cell lines to identify multiple opportunities for drug repurposing: Primary screen for MG 63 (6-TG R) cells (AID 1347105); further: nearly all actives have a fitted effect of over 50% in size; further: potency means the concentration at half of the fitted maximal effect
Summary of the method: as §2

[12] = qHTS of pediatric cancer cell lines to identify multiple opportunities for drug repurposing: Primary screen for control Hh wild type fibroblast cells (AID 1347106);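 further: series mostly up to about 46 µM; a drop in luminescence marks cytotoxicity and a rise apparent proliferation; nearly all actives have a fitted effect of over 55% in size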
Summary of the method: as §3

[13] = qHTS of pediatric cancer cell lines to identify multiple opportunities for drug repurposing: Primary screen for Rh30 cells (AID 1347107); further: nearly all actives have a fitted effect of over 75% in size; further: potency means the concentration at half of the fitted maximal effect
Summary of the method: as §3

[14] = qHTS of pediatric cancer cell lines to identify multiple opportunities for drug repurposing: Primary screen for Rh41 cells (AID 1347108); further: nearly all actives have a fitted effect of over 70% in size; further: potency means the concentration at half of the fitted maximal effect
Summary of the method: as §2

[15] = qHTS of pediatric cancer cell lines to identify multiple opportunities for drug repurposing: Confirmatory screen for NB1643 cells (AID 1347109); settings: NB1643 neuroblastoma cell viability; further: potency means the concentration at half of the fitted maximal effect; nearly all actives have a fitted effect of over 45% in size
Summary of the method: as §3

[16] = qHTS of pediatric cancer cell lines to identify multiple opportunities for drug repurposing: Confirmatory screen for A673 cells (AID 1347110); settings: A673 Ewing sarcoma cell viability;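 further: potency means the concentration at half of the fitted maximal effect; cells exposed to compound for 48 h before the viability read; nearly all actives have a fitted effect of over 65% in size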
Summary of the method: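 Viability was read as ATP luminescence (CellTiter-Glo) after 48 h of compound exposure at 37 C in A673 cells seeded at 500-1,000/well. Titrations reached 46 uM final, with 11 points in the confirmatory screen. Concentration-response curves were fitted directly.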

[17] = qHTS of pediatric cancer cell lines to identify multiple opportunities for drug repurposing: Confirmatory screen for SK-N-MC cells (AID 1347111); settings: SK-N-MC cell viability;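 further: potency means the concentration at half of the fitted maximal effect; cells exposed to compound for 48 h before the readout; nearly all actives have a fitted effect of over 70% in size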
Summary of the method: as §1

[18] = qHTS of pediatric cancer cell lines to identify multiple opportunities for drug repurposing: Confirmatory screen for BT-12 cells (AID 1347112); settings: BT-12 rhabdoid tumor cells, viability; further: potency means the concentration at half of the fitted maximal effect; nearly all actives have a fitted effect of over 55% in size
Summary of the method: as §3

[19] = qHTS of pediatric cancer cell lines to identify multiple opportunities for drug repurposing: Primary screen for NB-EBc1 cells (AID 1347095)
Summary of the method: as §2

[20] = qHTS of pediatric cancer cell lines to identify multiple opportunities for drug repurposing: Primary screen for LAN-5 cells (AID 1347100)
Summary of the method: as §3

**Q.** With `C[CH2][Hg][S]c1ccccc1C(=O)O` as the compound, how does the Potency [1] read?
**A.** 0.668 µM (active)

**Q.** And the Potency [2]?
**A.** 12.3 µM (active)

**Q.** What about the Potency [3] of the same compound?
**A.** 6.68 µM (active)

**Q.** And the Potency [4]?
**A.** 0.841 µM (active)

**Q.** And the Potency [5]?
**A.** 3.07 µM (active)

**Q.** What about the Potency [6] of the same compound?
**A.** 2.37 µM (active)

**Q.** And the Potency [7]?
**A.** 3.47 µM (active)

**Q.** And the Potency [8]?
**A.** 4.73 µM (active)

**Q.** And the Potency [9]?
**A.** 3.89 µM (active)

**Q.** And the Potency [10]?
**A.** 4.73 µM (active)

**Q.** And the Potency [11]?
**A.** 2.66 µM (active)

**Q.** And the outcome [12]?
**A.** inactive

**Q.** What about the Potency [13] of the same compound?
**A.** 2.66 µM (active)

**Q.** And the Potency [14]?
**A.** 2.37 µM (active)

**Q.** And the Potency [15]?
**A.** 2.93 µM (active)

**Q.** And the Potency [16]?
**A.** 7.37 µM (active)

**Q.** And the Potency [17]?
**A.** 2.93 µM (active)

**Q.** What about the Potency [18] of the same compound?
**A.** 6.57 µM (active)

**Q.** With `CCCSP(=O)(OCC)SCCC` as the compound, how does the Potency [1] read?
**A.** inactive

**Q.** And the Potency [2]?
**A.** inactive

**Q.** And the outcome [19]?
**A.** inactive

**Q.** And the Potency [3]?
**A.** inactive

**Q.** What about the Potency [5] of the same compound?
**A.** inactive

**Q.** And the Potency [6]?
**A.** inactive

**Q.** And the outcome [20]?
**A.** inactive

**Q.** And the Potency [7]?
**A.** inactive

**Q.** What about the Potency [8] of the same compound?
**A.** inactive

**Q.** And the Potency [9]?
**A.** inactive

**Q.** And the Potency [10]?
**A.** inactive

**Q.** And the Potency [11]?
**A.** inactive

**Q.** What about the outcome [12] of the same compound?
**A.** inactive

**Q.** What about the Potency [13] of the same compound?
**A.** inactive

**Q.** What about the Potency [14] of the same compound?
**A.** inactive
